From PubChem BioAssay AID1159580 (chemical genetic matrix, 2015)
Values joined by “and” are separate entries in the source; they are usually repeats but may differ in a detail not shown here. Equal values may be shown once. Out of some 5,500 compounds screened, about 2,000 (36%) were called active. About 18% were inconclusive and are not listed. No stated cut-off is given here; in the data, active means normalized growth mostly below about 0.91 (no sharp cut-off); inconclusive means no clear call, values can overlap the other calls; inactive means mostly above about 0.92. The list shows a part of the results.

Test: chemical genetic growth profiling, strain panel (AID 1159580);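 further: tested at 20 µM; growth read once vehicle control cultures reached saturation at 30 °C; 1 = growth at the plate median or of vehicle wells; lower values mean less growth of the strain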
Conditions: S. cerevisiae deletion strains, growth OD
[1] = locus YHR030C, strain SLT2, hits give low values
[2] = locus YHR079C, strain IRE1, hits give low values
[3] = locus YJL095W, strain BCK1, hits give low values
[4] = locus YJR066W, strain TOR1, hits give low values
[5] = locus YLR113W, strain HOG1, hits give low values
[6] = locus YMR263W, strain SAP30, hits give low values
[7] = locus YMR307W, strain GAS1, hits give low values
[8] = locus YNL183C, strain NPR1, hits give low values
[9] = locus YOR231W, strain MKK1, hits give low values
[10] = locus YPL241C, strain CIN2, hits give low values
[11] = locus YPL256C, strain CLN2, hits give low values

Measured: normalized growth

NCCCNCCCCNCCCN
inactive: locus YAL040C, strain CLN3, hits give low values 0.997 | locus YCL061C, strain MRC1 (second series), hits give low values 1.01 | locus YDR363W, strain ESC2, hits give low values 1.02 | locus YER002W, strain NOP16, hits give low values 1.02 | locus YGR078C, strain PAC10, hits give low values 1.01 | [1] 1.01 | [2] 0.994 | [3] 0.98 | [4] 0.925 | [5] 0.975 | [6] 0.995 | [7] 1.01 | locus YNL128W, strain TEP1, hits give low values 0.962 | locus YNL175C, strain NOP13, hits give low values 0.978 | [8] 0.93 | locus YNL197C, strain WHI3, hits give low values 0.992 | locus YNL224C, strain SQS1, hits give low values 0.986 | locus YOR083W, strain WHI5 (second series), hits give low values 0.994 | [9] 0.999 | [10] 1 | [11] 1.02

CC(C)=CC1C(C(=O)O)C1(C)C (stereo not given)
inactive: locus YAL013W, strain DEP1, hits give low values 0.988 | locus YAL021C, strain ccr4, hits give low values 0.989 | locus YAL026C, strain drs2, hits give low values 0.962 | locus YAL030W, strain snc1, hits give low values 0.976 | locus YBL061C, strain skt5, hits give low values 0.963 | locus YBR009C, strain hhf1, hits give low values 0.939 | locus YBR021W, strain FUR4, hits give low values 1.03 | locus YBR023C, strain chs3, hits give low values 0.966 | locus YBR171W, strain sec66, hits give low values 0.96 | locus YBR229C, strain ROT2, hits give low values 0.996 | locus YBR231C, strain swc5, hits give low values 0.985 | locus YBR279W, strain paf1, hits give low values 0.976 | locus YCL011C, strain gbp2, hits give low values 0.962 | locus YCL016C, strain dcc1, hits give low values 0.987 | locus YCL029C, strain bik1, hits give low values 0.981 | locus YCL061C, strain MRC1, hits give low values 0.987 | locus YCL069W, strain vba3, hits give low values 0.972 | locus YCR088W, strain abp1, hits give low values 0.983 | locus YDL005C, strain med2, hits give low values 0.976 | locus YDL035C, strain GPR1, hits give low values 0.998 | locus YDL040C, strain nat1, hits give low values 0.965 | locus YDL074C, strain BRE1, hits give low values 1.01 | locus YDL101C, strain DUN1, hits give low values 1.02 | locus YDL185W, strain tfp1, hits give low values 0.954 | locus YDL192W, strain arf1, hits give low values 0.966 | locus YDR001C, strain nth1, hits give low values 0.962 | locus YDR069C, strain doa4, hits give low values 0.967 | locus YDR101C, strain arx1, hits give low values 0.979 | locus YDR137W, strain rgp1, hits give low values 0.97 | locus YDR150W, strain NUM1, hits give low values 0.983 | locus YDR159W, strain sac3, hits give low values 0.959 | locus YDR162C, strain NBP2, hits give low values 1.08 | locus YDR195W, strain ref2 0.997 | locus YDR297W, strain sur2, hits give low values 0.979 | locus YDR318W, strain mcm21, hits give low values 0.977 | locus YDR334W, strain swr1, hits give low values 0.976 | locus YDR335W, strain msn5, hits give low values 0.977 | locus YDR388W, hits give low values 0.98 | locus YDR392W, strain spt3, hits give low values 0.883 | locus YDR502C, strain sam2, hits give low values 1.01 | locus YEL003W, strain gim4, hits give low values 0.971 | locus YEL037C, strain rad23, hits give low values 0.966 | locus YEL061C, strain CIN8 (second series), hits give low values 0.967 | locus YEL061C, strain CIN8, hits give low values 0.996 | locus YER015W, strain faa2, hits give low values 0.983 | locus YER016W, strain bim1, hits give low values 0.982 | locus YER110C, hits give low values 0.951 | locus YER111C, strain swi4, hits give low values 0.972 | locus YER155C, strain BEM2 (second series), hits give low values 0.972 | locus YER155C, strain BEM2, hits give low values 0.999 | locus YER167W, strain BCK2, hits give low values 0.997 | locus YFR010W, strain ubp6, hits give low values 0.972 | locus YGL078C, strain dbp3, hits give low values 0.991 | locus YGL086W, strain mad1, hits give low values 0.967 | locus YGL167C, strain pmr1, hits give low values 0.969 | locus YGL173C, strain kem1, hits give low values 0.959 | locus YGL227W, strain vid30, hits give low values 0.968 | locus YGL240W, strain doc1, hits give low values 0.974 | locus YGL248W, strain PDE1, hits give low values 1.04 | locus YGL253W, strain hxk2, hits give low values 0.993 | locus YGR135W, strain pre9, hits give low values 1 | locus YGR229C, strain SMI1, hits give low values 1.05 | locus YGR252W, strain gcn5, hits give low values 1.15 | locus YHR013C, strain ard1, hits give low values 0.956 | locus YHR027C, strain rpn1, hits give low values 0.973 | [1] 0.992 and 0.957 | locus YHR079C, strain IRE1 (second series), hits give low values 0.988 | [2] 0.957 | locus YHR094C, strain hxt1, hits give low values 0.968 | locus YHR129C, strain ARP1, hits give low values 0.997 | locus YHR142W, strain chs7, hits give low values 1.02 | locus YHR200W, strain rpn10, hits give low values 0.979 | locus YIL066C, strain RNR3, hits give low values 1.02 | locus YIL073C, strain SPO22, hits give low values 0.967 | locus YIL125W, strain kgd1, hits give low values 0.98 | locus YIR030C, strain dcg1, hits give low values 0.979 | locus YJL092W, strain hpr5, hits give low values 0.985 | locus YJL095W, strain BCK1 (second series), hits give low values 0.985 | [3] 1.08 and 0.996 | locus YJL115W, strain asf1, hits give low values 0.975 | locus YJL129C, strain trk1, hits give low values 0.981 | locus YJL134W, strain LCB3, hits give low values 0.99 | locus YJL154C, strain vps35, hits give low values 0.96 | locus YJL164C, strain tpk1, hits give low values 1.01 | locus YJL166W, strain qcr8, hits give low values 0.979 | locus YJL168C, strain set2, hits give low values 0.991 | locus YJL187C, strain SWE1 (second series), hits give low values 1.04 | locus YJL187C, strain SWE1, hits give low values 0.972 | locus YJR043C, strain POL32, hits give low values 1.04 | [4] 0.905 | locus YKL009W, strain mrt4, hits give low values 0.963 | locus YKL068W, hits give low values 0.988 | locus YKL085W, strain MDH1 (second series), hits give low values 0.971 | locus YKL085W, strain MDH1, hits give low values 0.971 | locus YKL160W, strain elf1, hits give low values 1.04 | locus YKL190W, strain CNB1, hits give low values 0.991 | locus YKR001C, strain vps1, hits give low values 0.973 | locus YKR026C, strain gcn3, hits give low values 0.977 | locus YKR091W, strain srl3, hits give low values 0.973 | locus YLL001W, strain dnm1, hits give low values 0.999 | locus YLL026W, hits give low values 0.982 | locus YLL041C, strain sdh2, hits give low values 0.984 | locus YLR027C, strain aat2, hits give low values 0.987 | locus YLR039C, strain RIC1, hits give low values 1.04 | locus YLR058C, strain SHM2, hits give low values 1.02 | locus YLR102C, strain apc9, hits give low values 0.957 | [5] 1.04 | locus YLR221C, strain rsa3, hits give low values 1 | locus YLR258W, strain gsy2, hits give low values 0.963 | locus YLR262C, strain YPT6 (second series), hits give low values 1 | locus YLR262C, strain YPT6, hits give low values 1.04 | locus YLR268W, strain sec22, hits give low values 0.972 | locus YLR320W, strain mms22, hits give low values 0.989 | locus YLR330W, strain CHS5, hits give low values 0.984 | locus YLR342W, strain FKS1 (second series), hits give low values 1.03 | locus YLR342W, strain FKS1, hits give low values 0.959 | locus YLR357W, strain rsc2, hits give low values 0.963 | locus YLR370C, strain arc18, hits give low values 0.976 | locus YLR371W, strain rom2, hits give low values 0.968 | locus YLR384C, strain iki3, hits give low values 0.981 | locus YLR418C, strain cdc73, hits give low values 1.02 | locus YML016C, strain PPZ1, hits give low values 0.999 | locus YML032C, strain rad52, hits give low values 1 | locus YML120C, strain ndi1, hits give low values 0.987 | locus YML124C, strain tub3, hits give low values 0.973 | locus YMR058W, strain fet3, hits give low values 0.966 | locus YMR078C, strain ctf18, hits give low values 0.975 | locus YMR125W, strain sto1, hits give low values 0.914 | locus YMR129W, hits give low values 0.965 | locus YMR205C, strain PFK2, hits give low values 0.932 | locus YMR223W, strain ubp8, hits give low values 0.988 | locus YMR231W, strain pep5, hits give low values 0.968 | [6] 1.01 | [7] 1.24 | locus YNL067W, strain RPL9B, hits give low values 1.05 | locus YNL071W, strain lat1, hits give low values 0.977 | locus YNL153C, strain GIM3, hits give low values 1.05 | [8] 0.971 | locus YNL209W, strain ssb2, hits give low values 0.977 | locus YNL233W, strain BNI4, hits give low values 1.07 | locus YNL248C, strain rpa49, hits give low values 1.01 | locus YNL250W, strain rad50, hits give low values 0.965 | locus YNL271C, strain bni1, hits give low values 0.973 | locus YNL298W, strain CLA4, hits give low values 0.99 | locus YNL307C, strain MCK1, hits give low values 0.988 | locus YNL322C, strain KRE1 (second series), hits give low values 0.973 | locus YNL322C, strain KRE1, hits give low values 0.998 | locus YNR049C, strain mso1, hits give low values 0.966 | locus YNR052C, strain pop2, hits give low values 0.972 | locus YOL006C, strain TOP1, hits give low values 1.06 | locus YOL012C, strain htz1 1.34 | locus YOL147C, strain pex11, hits give low values 0.989 | locus YOR001W, strain rrp6, hits give low values 1.01 | locus YOR061W, strain CKA2, hits give low values 1.01 | locus YOR069W, strain VPS5, hits give low values 0.992 | locus YOR070C, strain gyp1, hits give low values 0.985 | locus YOR080W, strain dia2, hits give low values 0.965 | locus YOR083W, strain WHI5, hits give low values 1.05 | locus YOR106W, strain vam3, hits give low values 1.01 | locus YOR136W, strain idh2, hits give low values 0.979 | locus YOR144C, strain elg1, hits give low values 1 | locus YOR184W, strain ser1, hits give low values 0.963 | [9] 0.954 | locus YOR265W, strain rbl2, hits give low values 0.986 | locus YOR270C, strain vph1, hits give low values 0.975 | locus YOR290C, strain snf2, hits give low values 0.925 | locus YOR316C, strain cot1, hits give low values 0.974 | locus YPL051W, strain arl3, hits give low values 1 | locus YPL055C, strain LGE1, hits give low values 1.06 | locus YPL078C, strain atp4, hits give low values 1 | locus YPL106C, strain sse1, hits give low values 0.972 | locus YPL240C, strain hsp82, hits give low values 0.997 | [10] 0.998 | [11] 0.975 | locus YPR119W, strain clb2, hits give low values 0.96 | locus YPR141C, strain kar3, hits give low values 0.969 | locus YPR163C, strain tif3, hits give low values 0.992 | locus YPR167C, strain met16, hits give low values 0.941 | strain wtn01, hits give low values 0.979
